S aureus helic: blocks Staphylococcus aureus DNA helicase | purified S. aureus helicase, fluorescence unwinding assay | inhibition, % (concentration not given with the values) | 120,000 tested, 0.05% active | AID 485395; in the data active = inhibition above about 25%, passing the limit was not always enough;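 also: 0% = mean of negative control wells and 100% = mean of positive control wells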
Sa growth 42C: blocks Staphylococcus aureus growth | S. aureus RN4220 growth, OD600, 20 h, 42 °C; stronger effect = lower value | relative growth, % (concentration not given with the values) | 170,000 tested, 0.53% active | AID 720641;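 active = relative growth at most 50% at the other temperature and 20+ points below 30 °C, or under 10% at both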
Active calls of the source: *; x = no result shown. Hits are enriched below; roughly 0.52% of the tested compounds scored in any of these assays.

SMILES	S aureus helic	Sa growth 42C
O=C(O)c1ccccc1C(=O)NCc1ccc(N2CCCC2=O)cc1	1	100
O=C1Nc2ccc(S(=O)(=O)Nc3ccccc3)c3cccc1c23	11	92
COc1cc(Cc2cnc(N)nc2N)cc(OC)c1OC	x	-1.0*
Cc1ccc(S(=O)(=O)CCC(=O)O)cc1	6	78
Cc1ccc(N=Cc2cc3ccccc3[nH]c2=O)cc1	-12	90
COc1cc(/C=N/N=C(N)N)ccc1OC(=O)c1ccc(C)cc1	12	-0.7*
O=C(N=Nc1c2ccccc2c2nc3no[nH]c3nc12)c1ccccc1O	-28	0.6*
CC1CCC(C(C)C)C(OC(=O)Cn2nnc(-c3ccccc3)n2)C1 (centres undefined)	13	110
Cc1oc2c(c1C(=O)NC(C)(C)C)C(=O)c1ccccc1C2=O	-13	5.7*
Nc1ccc2c3c(cccc13)C(=O)N(c1ccccc1)C2=O	-127	95
Cn1nc(-c2ccc(F)cc2)nc2c(=O)n(C)c(=O)nc1-2	-132	0.2*
N#CC(C(=O)NCc1ccccc1)c1nc2ccccc2nc1Cl (centres undefined)	7	67
O=C1C(Sc2ccccc2)=C/C(=N/S(=O)(=O)c2cccs2)c2ccccc21	16	0.0*
O=C1CCCN=C(N(C(=O)c2ccco2)c2cccc(C(F)(F)F)c2)S1	x	111
CC[C@@]1(O)C[C@H](O[C@H]2C[C@H](N(C)C)[C@H](O[C@H]3C[C@H](O)[C@H](O[C@H]4CCC(=O)[C@H](C)O4)[C@H](C)O3)[C@H](C)O2)c2c(cc3c(c2O)C(=O)c2c(O)cccc2C3=O)[C@H]1C(=O)OC	x	76
CCc1c(O)nc(SCC(=O)Nc2nnc(SCc3ccccc3)s2)[nH]c1=O	4	128
CN1CCN(c2c(F)cc3c(=O)c(C(=O)O)cn4c3c2SCC4)CC1	x	-0.4*
CN(Cn1c(=O)oc2cc(Br)ccc21)C1CCCCC1	15	86
O=C(Cc1coc2ccc3ccccc3c12)Oc1ccc(-c2nnco2)cc1	15	96
CCN(C(=O)Cn1c(=O)n(Cc2ccco2)c(=O)c2ccccc21)c1ccccc1	3	107
O=C(O)c1nccnc1C(=O)N1CCN(C(c2ccccc2)c2ccccc2)CC1	-4	108
CCOc1ccc(NC(=S)N2CCSC2c2ccc(C#CC(C)(C)O)s2)cc1 (centres undefined)	-10	92
O=S(=O)(N=C1SCCS1)c1ccccc1	-12	x
O=C1CN(C2c3ccccc3CC2NS(=O)(=O)c2ccccc2)CCN1 (centres undefined)	5	86
Cc1n[nH]c(C)c1CCCOc1ccccc1	-2	8.3*
SMILES	S aureus helic	Sa growth 42C
Cc1ccc(S(=O)(=O)N2c3ccccc3C(C)(c3ccccc3)CC2(C)C)cc1 (centres undefined)	5	139
CCOC(=O)c1ccc(NC(=O)c2c(NCc3ccc(C)o3)sc3c2CCCC3)cc1	4	85
CC1=CC(C)=NC2Nc3c(C)cc(C)cc3C(=N)C12 (centres undefined)	66*	85
Cc1oc2c(c1C(=O)NC1CCCC1)C(=O)c1ccccc1C2=O	10	3.9*
CC(C)CS(=O)(=O)c1oc(-c2ccc(F)cc2)nc1S(=O)(=O)c1ccccc1	x	1.0*
COC(=O)CNC(c1ccccc1)c1cc(Br)ccc1NC(=O)c1ccc(Cl)cc1 (centres undefined)	x	101
O=C(NCCSc1nnnn1-c1ccccc1)c1ccc(Cl)cc1	-24	89
CCN1CCc2c(sc3c2C(=O)NC(c2ccc(COc4ccc(Cl)c(Cl)c4)o2)N3)C1 (centres undefined)	13	94
COc1cc(OC)cc(-c2nnc(NC(=O)c3ccc(S(=O)(=O)N(C)c4ccccc4)cc3)o2)c1	4	-0.1*
CS(=O)(=O)c1ccc(-c2csc(-c3cccs3)n2)cc1	15	96
Oc1cccc(N=Cc2cc(Br)ccc2O)c1	-10	32*
Cc1ccc(CN(C)Cc2cc(=O)oc3cc4c(cc23)CCC4)o1	7	71
CCCCCCNC(=O)n1cc(F)c(=O)[nH]c1=O	x	1.1*
O=C(OCc1nc2ccsc2c(=O)[nH]1)c1ccc(N2CCCC2=O)cc1	9	86
CC(=O)On1cc(F)c(=O)[nH]c1=O	2	0.7*
Cc1c(Sc2ccc(Cl)cc2)cnn1C(=O)NC(C)C	x	99
Oc1[nH]c2ccccc2c1C=NC1CCCC1	10	110
CCCNc1ccccc1N	3	6.7*
CC1CCC(C(C)C)C(NC(=S)Nc2cccc(F)c2)C1 (centres undefined)	x	-0.8*
O=C(CCN1CCOCC1)N1N=C(c2ccccc2)CC1c1ccco1 (centres undefined)	-11	113
NNC(=O)COc1ccccc1	x	105
c1ccc(Nc2nc3ccccc3[nH]2)nc1	6	0.9*
N#Cc1ccccc1S(=O)(=O)N1CCNCC1	-13	89
CCOC(=O)C1CCN(C(=O)CCN2C(=O)c3ccccc3Sc3ncccc32)CC1	1	103
COc1ccc(-c2cc(=NCCc3ccccc3)c3cc(C)ccc3o2)cc1	46*	14
SMILES	S aureus helic	Sa growth 42C
CCOC(=O)C(C#N)=C1SC2CS(=O)(=O)CC2S1 (centres undefined)	-1	119
CCCc1nc(Sc2nncn2C)c2sc(=S)n(-c3ccccc3)c2n1	-18	68
COc1cccc(N2CCN(C(=O)C3=C(C)C(=O)OC34CCCCC4)CC2)c1	-21	98
O=c1c(Cl)c(Cl)cnn1C1CCS(=O)(=O)C1 (centres undefined)	13	74
O=c1ccc(-c2ccc(Cl)cc2)n[nH]1	-35	93
O=C(c1ccc(NS(=O)(=O)/C=C/c2ccccc2)cc1)N1CCN(c2ncccn2)CC1	-4	100
COC(=O)c1sc(S(C)(=O)=O)c(C#N)c1-c1cccs1	-38	0.2*
COc1c(I)cc(Cl)c2cccnc12	x	88
BrCCc1nc(CCBr)n(Cc2ccccc2)n1	10	96
CC(=Nc1ccc(Cl)cc1)c1ccccc1	x	118
COc1cc(OC)cc(-c2nnc(NC(=O)c3ccc(S(=O)(=O)N4COCC4(C)C)cc3)o2)c1	9	1.0*

From PubChem BioAssay
